The values below come from article PMC7862700, “An all-to-all approach to the identification of sequence-specific readers for epigenetic DNA modifications on cytosine”.

What all share (test): DAPPL (digital affinity profiling via proximity ligation, sequencing); 10 mM Tris-HCl pH 7.5, 50 mM NaCl, 1 mM DTT, 4% glycerol, room temperature, 30 min; GST-TFs on glutathione beads, 16-mer random dsDNA library, 0.1% formaldehyde crosslink after washing; high values mean tight binding
Details in all cases: protein: recombinant; tags: N-terminal GST; dsDNA, one strand shown

The target of one experiment is T1, FLI1 (Homo sapiens, UniProt Q01543 1-452).
T1 sequence: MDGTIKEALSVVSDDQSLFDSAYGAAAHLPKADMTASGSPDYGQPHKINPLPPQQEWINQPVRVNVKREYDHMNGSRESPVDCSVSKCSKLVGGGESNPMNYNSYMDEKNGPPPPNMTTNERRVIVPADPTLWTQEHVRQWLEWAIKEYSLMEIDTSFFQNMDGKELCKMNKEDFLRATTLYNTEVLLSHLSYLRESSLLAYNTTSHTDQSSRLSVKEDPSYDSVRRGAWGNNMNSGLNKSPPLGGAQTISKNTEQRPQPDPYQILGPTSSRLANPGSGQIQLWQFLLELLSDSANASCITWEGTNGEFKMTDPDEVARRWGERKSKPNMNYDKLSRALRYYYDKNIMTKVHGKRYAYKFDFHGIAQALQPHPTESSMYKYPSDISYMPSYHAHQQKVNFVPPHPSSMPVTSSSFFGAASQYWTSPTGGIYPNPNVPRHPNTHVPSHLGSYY
The method in brief: (§1)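 Each value of binding signal is a hexamer's read frequency for a factor divided by the same hexamer's frequency in the tag-only sample. Barcoded, bead-captured GST fusions of human transcription factors made in yeast were pooled with that sample and incubated with 200 nmole of a random double-stranded 16-mer DNA library in Tris/NaCl/DTT/glycerol buffer at room temperature for 30 min. Washing, 0.1% formaldehyde crosslinking, proximity ligation, PCR and Illumina NextSeq500 sequencing followed.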

A further experiment has as its target T2, ELK1 (Homo sapiens, UniProt P19419 1-428).
T2 sequence: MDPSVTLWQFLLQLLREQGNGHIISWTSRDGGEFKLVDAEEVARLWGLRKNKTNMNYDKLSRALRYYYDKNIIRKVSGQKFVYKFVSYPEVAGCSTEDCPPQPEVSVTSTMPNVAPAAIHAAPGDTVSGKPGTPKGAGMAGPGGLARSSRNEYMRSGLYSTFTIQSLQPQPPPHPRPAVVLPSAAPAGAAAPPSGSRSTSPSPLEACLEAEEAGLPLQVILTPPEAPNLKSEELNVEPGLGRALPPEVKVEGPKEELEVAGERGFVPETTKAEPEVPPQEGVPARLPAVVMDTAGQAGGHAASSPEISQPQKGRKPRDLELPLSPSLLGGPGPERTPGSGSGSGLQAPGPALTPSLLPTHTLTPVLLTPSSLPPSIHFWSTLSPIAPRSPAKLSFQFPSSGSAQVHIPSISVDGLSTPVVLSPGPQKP
The method in brief:
as §1

The target in a further experiment is T3, GABPA (Homo sapiens, UniProt Q06546 1-454).
T3 sequence: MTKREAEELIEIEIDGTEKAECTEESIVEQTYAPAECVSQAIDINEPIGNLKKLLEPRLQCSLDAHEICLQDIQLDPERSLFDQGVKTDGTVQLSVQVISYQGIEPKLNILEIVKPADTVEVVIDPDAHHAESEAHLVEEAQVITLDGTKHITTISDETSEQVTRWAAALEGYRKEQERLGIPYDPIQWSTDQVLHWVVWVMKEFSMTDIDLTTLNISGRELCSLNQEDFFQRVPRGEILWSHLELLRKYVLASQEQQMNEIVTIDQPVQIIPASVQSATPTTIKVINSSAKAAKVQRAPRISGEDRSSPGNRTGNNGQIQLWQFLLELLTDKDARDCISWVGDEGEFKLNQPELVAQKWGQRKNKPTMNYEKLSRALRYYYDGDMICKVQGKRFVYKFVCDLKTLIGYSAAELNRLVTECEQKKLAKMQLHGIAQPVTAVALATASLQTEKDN
The method in brief:
as §1

A further experiment has as its target T4, ERG (Homo sapiens, UniProt P11308 1-479).
T4 sequence: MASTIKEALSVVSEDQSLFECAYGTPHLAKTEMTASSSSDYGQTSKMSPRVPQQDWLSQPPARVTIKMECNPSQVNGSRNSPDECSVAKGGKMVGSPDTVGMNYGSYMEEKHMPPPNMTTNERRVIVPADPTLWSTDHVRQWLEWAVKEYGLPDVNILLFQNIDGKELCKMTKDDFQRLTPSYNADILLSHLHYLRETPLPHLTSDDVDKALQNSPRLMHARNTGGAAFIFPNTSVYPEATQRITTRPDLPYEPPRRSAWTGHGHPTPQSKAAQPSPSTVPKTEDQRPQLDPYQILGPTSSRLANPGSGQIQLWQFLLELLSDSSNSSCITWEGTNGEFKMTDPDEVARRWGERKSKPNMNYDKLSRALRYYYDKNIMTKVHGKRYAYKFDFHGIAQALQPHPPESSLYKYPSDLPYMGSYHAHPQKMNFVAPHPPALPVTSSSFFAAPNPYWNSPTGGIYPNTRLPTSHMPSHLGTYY
The essentials: as §1

In a further experiment the target is ELF1 (Homo sapiens, UniProt P32519 1-619). The method in brief: as §1
Chain of ELF1 (P32519 whole entry): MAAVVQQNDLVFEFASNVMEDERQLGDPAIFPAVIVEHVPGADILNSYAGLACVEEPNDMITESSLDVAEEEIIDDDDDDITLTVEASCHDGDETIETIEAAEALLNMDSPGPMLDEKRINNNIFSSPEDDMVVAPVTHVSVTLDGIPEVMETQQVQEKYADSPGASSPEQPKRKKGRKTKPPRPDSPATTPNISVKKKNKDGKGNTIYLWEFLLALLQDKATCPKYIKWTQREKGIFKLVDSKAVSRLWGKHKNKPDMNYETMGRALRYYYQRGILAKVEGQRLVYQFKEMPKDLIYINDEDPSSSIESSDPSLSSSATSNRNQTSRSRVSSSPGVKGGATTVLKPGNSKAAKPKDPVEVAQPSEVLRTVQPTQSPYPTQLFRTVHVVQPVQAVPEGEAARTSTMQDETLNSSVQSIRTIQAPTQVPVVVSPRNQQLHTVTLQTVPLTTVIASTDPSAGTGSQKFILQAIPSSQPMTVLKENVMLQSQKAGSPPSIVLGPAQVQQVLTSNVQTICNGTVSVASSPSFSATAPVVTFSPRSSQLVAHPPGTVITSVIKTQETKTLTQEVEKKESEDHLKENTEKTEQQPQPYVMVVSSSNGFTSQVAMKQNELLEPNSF
Another experiment has as its target T5, EHF (Homo sapiens, UniProt Q9NZC4 1-300).
T5 sequence: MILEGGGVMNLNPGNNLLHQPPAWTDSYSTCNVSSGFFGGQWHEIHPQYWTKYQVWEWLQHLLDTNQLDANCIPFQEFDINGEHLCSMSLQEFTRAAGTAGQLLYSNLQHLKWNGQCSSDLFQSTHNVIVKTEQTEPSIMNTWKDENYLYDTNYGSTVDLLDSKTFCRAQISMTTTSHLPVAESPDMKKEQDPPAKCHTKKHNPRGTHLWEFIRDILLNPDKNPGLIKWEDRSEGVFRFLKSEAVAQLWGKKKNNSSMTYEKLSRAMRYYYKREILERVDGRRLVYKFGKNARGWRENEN
The method in brief:
as §1

A further experiment addresses SPI1 (Homo sapiens, UniProt P17947 1-270). The essentials: as §1
In the next experiment the target is SPIB (Homo sapiens, UniProt Q01892 1-262). The essentials: as §1
Chain of SPIB (Q01892 whole entry): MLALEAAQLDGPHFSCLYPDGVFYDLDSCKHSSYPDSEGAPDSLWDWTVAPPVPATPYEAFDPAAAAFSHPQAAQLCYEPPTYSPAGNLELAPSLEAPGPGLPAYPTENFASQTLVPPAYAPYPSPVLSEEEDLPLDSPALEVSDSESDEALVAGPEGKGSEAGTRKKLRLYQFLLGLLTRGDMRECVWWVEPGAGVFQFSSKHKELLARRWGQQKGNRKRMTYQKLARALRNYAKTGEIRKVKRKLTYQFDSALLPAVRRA
Another experiment addresses T6, ELK3 (Homo sapiens, UniProt P41970 1-407).
T6 sequence: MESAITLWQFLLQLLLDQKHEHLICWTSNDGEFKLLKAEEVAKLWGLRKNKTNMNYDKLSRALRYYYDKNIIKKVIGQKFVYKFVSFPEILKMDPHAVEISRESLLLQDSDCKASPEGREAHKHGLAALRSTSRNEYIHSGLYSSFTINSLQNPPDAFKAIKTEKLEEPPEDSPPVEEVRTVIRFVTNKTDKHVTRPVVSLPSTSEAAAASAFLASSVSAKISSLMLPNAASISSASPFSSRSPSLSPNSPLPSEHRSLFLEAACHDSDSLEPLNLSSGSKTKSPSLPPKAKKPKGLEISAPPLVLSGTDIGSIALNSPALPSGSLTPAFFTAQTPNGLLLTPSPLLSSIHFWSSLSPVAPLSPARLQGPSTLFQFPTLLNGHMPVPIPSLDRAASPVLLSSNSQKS
The essentials: as §1

The next experiment has as its target T7, FEV (Homo sapiens, UniProt Q99581 1-238).
T7 sequence: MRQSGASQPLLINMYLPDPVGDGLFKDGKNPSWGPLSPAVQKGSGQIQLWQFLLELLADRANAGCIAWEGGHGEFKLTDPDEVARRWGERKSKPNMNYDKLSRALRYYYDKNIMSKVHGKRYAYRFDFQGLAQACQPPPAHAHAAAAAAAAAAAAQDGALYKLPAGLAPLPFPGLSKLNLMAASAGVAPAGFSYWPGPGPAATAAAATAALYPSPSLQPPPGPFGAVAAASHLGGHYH
The essentials: as §1

Another experiment has as its target ETV5 (Homo sapiens, UniProt P41161 1-510). The method in brief: as §1
The target in another experiment is T8, SPIC (Homo sapiens, UniProt Q8N5J4 1-248).
T8 sequence: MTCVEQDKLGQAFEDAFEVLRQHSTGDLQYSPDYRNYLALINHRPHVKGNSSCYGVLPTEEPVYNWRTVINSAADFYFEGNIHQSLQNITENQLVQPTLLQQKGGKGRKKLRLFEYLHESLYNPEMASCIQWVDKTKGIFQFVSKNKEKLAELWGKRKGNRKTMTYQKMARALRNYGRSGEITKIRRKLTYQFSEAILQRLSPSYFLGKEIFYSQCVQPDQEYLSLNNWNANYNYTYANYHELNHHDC
The method in brief: as §1

Another experiment addresses ELF4 (Homo sapiens, UniProt Q99607 1-663). The method in brief: as §1
The target of the next experiment is T9, ELK4 (Homo sapiens, UniProt P28324-2 1-405).
T9 sequence: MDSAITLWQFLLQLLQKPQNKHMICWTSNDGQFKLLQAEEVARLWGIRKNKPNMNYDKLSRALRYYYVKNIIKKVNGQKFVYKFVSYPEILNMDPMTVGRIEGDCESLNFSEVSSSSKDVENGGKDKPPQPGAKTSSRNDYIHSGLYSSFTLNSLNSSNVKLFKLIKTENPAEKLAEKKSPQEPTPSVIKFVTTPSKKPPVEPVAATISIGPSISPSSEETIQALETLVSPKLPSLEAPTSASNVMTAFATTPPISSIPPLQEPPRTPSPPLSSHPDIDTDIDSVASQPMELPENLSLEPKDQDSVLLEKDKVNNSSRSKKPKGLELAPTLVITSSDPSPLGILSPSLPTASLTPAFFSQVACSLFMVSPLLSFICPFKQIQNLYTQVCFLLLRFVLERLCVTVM
The essentials:
as §1

Another experiment addresses T10, ETV2 (Homo sapiens, UniProt O00321 1-342).
T10 sequence: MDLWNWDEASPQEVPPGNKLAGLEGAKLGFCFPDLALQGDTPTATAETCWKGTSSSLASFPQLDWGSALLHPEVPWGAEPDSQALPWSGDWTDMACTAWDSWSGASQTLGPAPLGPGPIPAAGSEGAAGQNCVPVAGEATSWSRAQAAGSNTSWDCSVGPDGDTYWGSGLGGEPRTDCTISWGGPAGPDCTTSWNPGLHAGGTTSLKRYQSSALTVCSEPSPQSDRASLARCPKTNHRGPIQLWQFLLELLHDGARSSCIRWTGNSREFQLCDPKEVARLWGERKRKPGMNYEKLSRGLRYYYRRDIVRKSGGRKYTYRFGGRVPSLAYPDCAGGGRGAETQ
The method in brief: as §1

The target of another experiment is T11, ELF3 (Homo sapiens, UniProt P78545 1-371).
T11 sequence: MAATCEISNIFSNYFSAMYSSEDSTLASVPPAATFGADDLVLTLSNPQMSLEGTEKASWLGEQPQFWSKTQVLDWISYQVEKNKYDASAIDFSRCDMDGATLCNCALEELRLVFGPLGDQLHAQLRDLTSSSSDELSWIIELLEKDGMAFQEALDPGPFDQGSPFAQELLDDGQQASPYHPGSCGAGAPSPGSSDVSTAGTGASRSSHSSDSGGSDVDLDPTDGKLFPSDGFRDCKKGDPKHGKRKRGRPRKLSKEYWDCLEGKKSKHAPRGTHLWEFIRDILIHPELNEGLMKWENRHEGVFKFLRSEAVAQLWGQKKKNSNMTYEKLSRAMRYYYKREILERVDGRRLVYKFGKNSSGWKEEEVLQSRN
The method in brief: as §1

The next experiment addresses ETV1 (Homo sapiens, UniProt P50549 1-477). The method in brief:
as §1

Chain of ETV1 (P50549 whole entry): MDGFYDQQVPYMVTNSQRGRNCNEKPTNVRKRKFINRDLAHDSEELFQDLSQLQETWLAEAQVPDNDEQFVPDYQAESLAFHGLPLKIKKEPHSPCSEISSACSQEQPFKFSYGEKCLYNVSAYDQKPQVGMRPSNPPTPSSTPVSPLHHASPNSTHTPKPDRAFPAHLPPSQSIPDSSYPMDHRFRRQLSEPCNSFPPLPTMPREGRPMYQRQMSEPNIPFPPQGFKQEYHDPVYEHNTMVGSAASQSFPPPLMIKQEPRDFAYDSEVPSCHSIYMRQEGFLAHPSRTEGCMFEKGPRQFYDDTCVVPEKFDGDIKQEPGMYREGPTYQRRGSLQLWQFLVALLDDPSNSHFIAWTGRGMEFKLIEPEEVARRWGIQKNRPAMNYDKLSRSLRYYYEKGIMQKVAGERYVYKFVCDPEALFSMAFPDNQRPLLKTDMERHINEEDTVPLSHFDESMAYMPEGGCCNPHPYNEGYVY
Chain of ELF4 (Q99607 whole entry): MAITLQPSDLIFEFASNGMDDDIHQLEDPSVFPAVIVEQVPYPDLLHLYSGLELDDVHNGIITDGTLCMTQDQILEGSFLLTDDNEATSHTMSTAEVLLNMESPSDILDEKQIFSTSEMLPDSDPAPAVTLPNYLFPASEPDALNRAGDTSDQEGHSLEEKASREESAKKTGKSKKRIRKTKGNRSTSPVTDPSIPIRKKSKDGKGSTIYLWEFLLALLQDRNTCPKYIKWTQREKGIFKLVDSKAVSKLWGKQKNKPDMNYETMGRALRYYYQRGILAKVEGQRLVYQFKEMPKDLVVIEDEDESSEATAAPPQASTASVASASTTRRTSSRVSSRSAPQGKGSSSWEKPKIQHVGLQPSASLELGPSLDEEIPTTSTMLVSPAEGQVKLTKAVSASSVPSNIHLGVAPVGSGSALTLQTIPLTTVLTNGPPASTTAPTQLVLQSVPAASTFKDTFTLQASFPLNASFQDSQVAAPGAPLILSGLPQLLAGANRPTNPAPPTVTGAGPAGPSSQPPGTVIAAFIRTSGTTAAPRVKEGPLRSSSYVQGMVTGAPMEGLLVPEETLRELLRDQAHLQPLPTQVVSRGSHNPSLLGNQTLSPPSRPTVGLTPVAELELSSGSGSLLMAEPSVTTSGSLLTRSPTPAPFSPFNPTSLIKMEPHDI
Chain of ETV5 (P41161 whole entry): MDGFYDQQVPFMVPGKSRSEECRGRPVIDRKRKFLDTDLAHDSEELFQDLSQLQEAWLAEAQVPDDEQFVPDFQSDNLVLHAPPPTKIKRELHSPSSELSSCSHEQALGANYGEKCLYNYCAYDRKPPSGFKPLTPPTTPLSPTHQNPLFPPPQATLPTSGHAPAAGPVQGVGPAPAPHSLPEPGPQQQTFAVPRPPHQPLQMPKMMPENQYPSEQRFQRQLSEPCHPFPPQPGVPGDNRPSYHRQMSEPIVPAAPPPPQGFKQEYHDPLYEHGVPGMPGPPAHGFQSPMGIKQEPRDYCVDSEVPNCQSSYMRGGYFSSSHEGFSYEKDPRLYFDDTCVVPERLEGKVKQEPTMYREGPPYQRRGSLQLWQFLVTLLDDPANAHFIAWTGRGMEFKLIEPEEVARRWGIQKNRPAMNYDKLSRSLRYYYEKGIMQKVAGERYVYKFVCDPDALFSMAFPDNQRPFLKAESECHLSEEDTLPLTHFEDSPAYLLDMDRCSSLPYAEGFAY

As for CCAACG, the binding signal with FLI1 is 1.12 fold enrichment (6-mer frequency, TF over GST control); with ELK1, 1.15 fold enrichment (6-mer frequency, TF over GST control); in the experiment with GABPA, 1.09 fold enrichment (6-mer frequency, TF over GST control); in the experiment with ERG, 1.17 fold enrichment (6-mer frequency, TF over GST control); in the experiment with ELF1, 1.2 fold enrichment (6-mer frequency, TF over GST control); with EHF, 1.11 fold enrichment (6-mer frequency, TF over GST control). The binding signal in the experiment with SPI1 was 1.15 fold enrichment (6-mer frequency, TF over GST control); with SPIB it was 1.07 fold enrichment (6-mer frequency, TF over GST control); with ELK3, 1 fold enrichment (6-mer frequency, TF over GST control); with FEV it was 1.14 fold enrichment (6-mer frequency, TF over GST control); with ETV5, 1.06 fold enrichment (6-mer frequency, TF over GST control); with SPIC it was 1.11 fold enrichment (6-mer frequency, TF over GST control). In addition, the binding signal with ELF4 was 1.21 fold enrichment (6-mer frequency, TF over GST control); with ELK4 it was 1.12 fold enrichment (6-mer frequency, TF over GST control); with ETV2 it was 1.14 fold enrichment (6-mer frequency, TF over GST control); with ELF3, 1.17 fold enrichment (6-mer frequency, TF over GST control); with ETV1, 1.11 fold enrichment (6-mer frequency, TF over GST control).
In the case of CTCCGT, the binding signal was 1.32 fold enrichment (6-mer frequency, TF over GST control) in the experiment with FLI1; 1.28 fold enrichment (6-mer frequency, TF over GST control) with ELK1; 1.22 fold enrichment (6-mer frequency, TF over GST control) with GABPA; 1.16 fold enrichment (6-mer frequency, TF over GST control) with ERG; 1.21 fold enrichment (6-mer frequency, TF over GST control) with ELF1; 1.15 fold enrichment (6-mer frequency, TF over GST control) with EHF. Moreover, the binding signal with SPI1 was 1.19 fold enrichment (6-mer frequency, TF over GST control); in the experiment with SPIB, 1.13 fold enrichment (6-mer frequency, TF over GST control); in the experiment with ELK3, 1.38 fold enrichment (6-mer frequency, TF over GST control); with FEV it was 1.14 fold enrichment (6-mer frequency, TF over GST control); with ETV5 it was 1.24 fold enrichment (6-mer frequency, TF over GST control); with SPIC it was 1.14 fold enrichment (6-mer frequency, TF over GST control). Besides, the binding signal is 1.3 fold enrichment (6-mer frequency, TF over GST control) in the experiment with ELF4; 1.37 fold enrichment (6-mer frequency, TF over GST control) with ELK4; 1.17 fold enrichment (6-mer frequency, TF over GST control) with ETV2; 1.13 fold enrichment (6-mer frequency, TF over GST control) with ELF3; 1.15 fold enrichment (6-mer frequency, TF over GST control) with ETV1.
